The conditions of experiment [1]: Ebola virus entry assay, green fluorescence channel.
For experiment [2] the following is noted: Ebola virus entry assay, blue channel fluorescence.
For experiment [3] the following is noted: Ebola virus entry assay, ratio channel.
For experiment [4] the following is noted: Ebola virus entry assay, reporter ratio channel; Channel type: primary.
For experiment [5] the following is noted: Ebola virus entry assay, blue channel (ratio component).
Experiment [6] is described as follows: qHTS assay for measurement of the activity of small molecule inhibitors on Zika virus induced Caspase-3 activity in human iPSC derived neural progenitor cells (hNPCs) (AID 1224857; active = well fitted curve in the direction sought with a large enough effect; an effect the other way counts as inactive or inconclusive; also: % of control where 0% means no effect; nearly all actives have a fitted effect of over 65% in size). To be noted: hNPCs ZIKV-induced caspase-3/7, Caspase-Glo luminescence, 6 h; series mostly up to 45.7 µM. The method in brief: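 Caspase-3/7 induction by a 6-hour ZIKV infection was quantified with a luminescent Caspase-Glo 3/7 reagent incubated 30 minutes at room temperature. Compounds were preincubated with hNPCs for 1 hour; inhibition was calculated against uninfected and infected control wells.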
(In general: In qHTS, concentration-response curves come from the screen itself.)

Experiment [7] can be described thus: qHTS assay for measurement of the activity of small molecule inhibitors on Zika virus induced Caspase-3 activity in human astrocytoma cells (AID 1224859; active = well fitted curve in the direction sought with a large enough effect; an effect the other way counts as inactive or inconclusive;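 also: plate controls were ZIKV-infected untreated cells for no effect and uninfected cells for full effect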). The note with it: SNB-19 ZIKV-induced caspase-3/7, luminescence, 6 h; series mostly up to 45.7 µM. The method in brief:
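In SNB-19 cells plated at 250 cells/well and grown 16-20 h, compounds were applied 1 h before ZIKV (2 FFU/cell). Six hours later caspase-3/7 luminescence was recorded.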

The nature of experiment [8]: qHTS assay to identify small molecule inhibitors of chordoma cells - UCH-1 (AID 1259355; active = well fitted curve in the direction sought with a large enough effect; an effect the other way counts as inactive or inconclusive; also: % is scaled to controls: 0 for no effect and ±100 for the full control effect; nearly all actives have a fitted effect of over 55% in size). The note with it: UCH-1 chordoma viability, CellTiter-Glo, 48 h, combination; series mostly up to 46.1 µM. In short, it runs like this:
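800 cells/well, overnight attach; compounds pinned at 15 concs, then auranofin/camptothecin/doxorubicin/rubitecan/topotecan combo added; 48hr 37 C, 5% CO2; CellTiter-Glo, 30min RT, luminescence.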

The nature of experiment [9]: qHTS assay to identify small molecule inhibitors of chordoma cells - UCH-2 (AID 1259356; active = well fitted curve in the direction sought with a large enough effect; an effect the other way counts as inactive or inconclusive; also: % is scaled to controls: 0 for no effect and ±100 for the full control effect). The note with it: UCH-2 chordoma viability, CellTiter-Glo ATP luminescence, 48 h; series mostly up to 46.1 µM.

The source of these data is PubChem BioAssay (NCATS).

Values without a mark were called inactive. Inconclusive results are not listed. For part of these data: Results with a measured potency or affinity are listed apart. Calls of active or inactive are those of the source. Unless noted, no rule for the calls is given here.
For efficacy in this document: 0% is about no effect.

A word on the AC50: it is the concentration giving half of the maximal activity seen. With `CN1CCOC(c2ccccc2)c2ccccc2C1` (centres undefined), the efficacy in experiment [1] was 45.6%. In addition, the molecule was called inactive in [2], in experiment [3] and in experiment [5]. For the same molecule, in experiment [4], the AC50 was 39.8 µM (active).

`O=C1OC2(c3ccc(O)cc3Oc3cc(O)ccc32)c2ccccc21`: the AC50 in experiment [1] was 25.1 µM (active); in [3] it was 7.94 µM (active); in [4], 7.94 µM (active). Further, the call in experiment [2] and in [5] was inactive.

For `CC#C[C@]1(O)CC[C@H]2[C@@H]3C[C@H](C)C4=CC(=O)CC[C@]4(C)[C@H]3CC[C@@]21C`, the efficacy in experiment [1] is 83.4%. Also, the outcome in [2], in experiment [3], in [5] and in experiment [7] was inactive. For the same molecule, the AC50 in experiment [4] is 39.8 µM (active). Further, the Potency entry in experiment [6] is “inactive”.

In the case of `C[C@]12CC[C@H]3[C@@H](CCC4=CC(=O)CC[C@@]43C)[C@@H]1CC[C@@H]2C(=O)CO`, the efficacy in [1] is 61.9%. Further, the result in experiment [2], in experiment [3], in experiment [4] and in experiment [5] was inactive.

Regarding `COc1ccc(S(=O)(=O)N2c3ccc(Cl)cc3[C@@](O)(c3ccccc3Cl)[C@H]2C(=O)N2CCC[C@@H]2C(N)=O)cc1OC`, the efficacy in [1] was 45%. In addition, the AC50 in [2], in experiment [3] and in experiment [4] was 10 µM (active) each time. Moreover, the outcome in [5] was inactive.

Regarding `CCOC(=O)OC(C)OC(=O)[C@@H]1N2C(=O)[C@@H](NC(=O)[C@H](N)c3ccccc3)[C@H]2SC1(C)C` (some centres undefined), in experiment [1], the efficacy is 47.6%. The call in experiment [2], in experiment [3], in experiment [4] and in [5] was inactive.

Turning to `CN(C(=O)CCCOc1ccc2[nH]c(=O)ccc2c1)C1CCCCC1`, in experiment [1], the efficacy was 72.6%. Further, the molecule was called inactive in [2], in [3], in experiment [4] and in experiment [5].

Turning to `CC[N+](CC)(CC)CCOc1ccc(/C=C/c2ccccc2)cc1`, in [1], the efficacy is 64.2%. Besides, the result in [2], in experiment [3] and in experiment [5] was inactive. In addition, the AC50 in [4] was 39.8 µM (active).

As for `CCn1c(=O)c2c(nc(C=Cc3ccc(OC)c(OC)c3)n2C)n(CC)c1=O`, the efficacy in [1] is 44.2%. The molecule was called inactive in experiment [2], in [3], in experiment [4] and in experiment [5].

As for `C=C1C(=C/C=C2\CCC[C@]3(C)[C@@H]([C@H](C)/C=C/[C@@H](O)C4CC4)CC[C@@H]23)C[C@@H](O)C[C@@H]1O`, the efficacy in [1] was 59.6%. In addition, the outcome in experiment [2], in [3] and in experiment [5] was inactive. Besides, the AC50 in experiment [4] is 39.8 µM (active).

With `O=C(NCC1CN(c2ccc(N3CCOCC3=O)cc2)C(=O)O1)c1ccc(Cl)s1` (centres undefined), in [1], the efficacy was 23%. In addition, the call in experiment [2], in experiment [3], in experiment [4] and in experiment [5] was inactive.

Turning to `CCNC(=O)NCCCOc1cccc(CN2CCCCC2)c1`, the efficacy in experiment [1] is 42.2%. The result in [2], in experiment [3], in [4] and in experiment [5] was inactive.

As to `CC(N)C(=O)OC(C)(C)Cc1ccc(Cl)cc1` (centres undefined), in [1], the efficacy was 77%. Besides, the figures for the AC50 in experiment [2], in experiment [3] and in experiment [4] were 15.8 µM (active), 14.1 µM (active) and 14.1 µM (active), respectively. The Potency result in [6] was “inactive”.

Regarding `CC(C)NCCCC1(C(N)=O)c2ccccc2-c2ccccc21`, in experiment [1], the efficacy is 42.8%. The result in experiment [2], in experiment [3], in experiment [4] and in experiment [5] was inactive.

For the molecule `O=C(/C=C/c1ccccc1)NCCO`, the efficacy in [1] was 100%. The call in experiment [2], in experiment [3] and in experiment [5] was inactive. In addition, the AC50 in [4] is 39.8 µM (active).

For the molecule `CNC[C@H](O)c1ccc(O)c(O)c1`, the efficacy in [1] was 27.1%. Also, the outcome in experiment [2], in experiment [3], in experiment [4] and in experiment [5] was inactive.

With `CCCC(=O)OC[C@@H](OC(=O)CCC)[C@@H](OC(=O)CCC)[C@H](Cn1c2nc(=O)[nH]c(=O)c-2nc2cc(C)c(C)cc21)OC(=O)CCC`, the efficacy in experiment [1] is 140%. The molecule was classed as inactive in experiment [2], in experiment [3], in experiment [4] and in experiment [5].

In the case of `Cc1nc2ccccc2c(=O)n1-c1ccccc1Cl`, the efficacy in experiment [1] was 30.7%. In addition, the outcome in [2], in [5] and in experiment [7] was inactive. Besides, the AC50 in experiment [3] and in experiment [4] was 20 µM (active) in each case. Besides, the Potency result in experiment [6] is “inactive”.

In the case of `C#C[C@]1(O)C=C[C@H]2[C@@H]3CCC4=CC(=O)CC[C@@H]4[C@H]3CC[C@@]21CC`, in experiment [1], the efficacy is 51.7%. Besides, the molecule was classed as inactive in experiment [2], in experiment [3], in [4], in [5] and in experiment [7]. Moreover, the Potency result in experiment [6], in experiment [8] and in experiment [9] was “inactive” each time.

With `Cc1ccc([N+](=O)[O-])[c]2c1[O][Hg]2`, the efficacy in experiment [1] was -177%. Moreover, the AC50 in experiment [2] is 1.78 µM (active); in experiment [3], 0.708 µM (active); in experiment [4], 0.708 µM (active). For the same molecule, the Potency result in [6] was “inactive”.

With `NCCc1ccc(O)c(O)c1`, in [1], the efficacy was 28.6%. Moreover, the molecule was called inactive in experiment [2], in experiment [3], in experiment [4] and in experiment [5].

As to `CC[C@H]1C[C@H]2[C@@H]3CCC4=CC(=O)CC[C@@H]4[C@H]3CC[C@]2(C)[C@H]1O`, the efficacy in experiment [1] is 63.1%. Moreover, the call in [2], in experiment [5] and in [7] was inactive. The AC50 in [3] and in [4] was 15.8 µM (active) in each case. Moreover, in experiment [6], the Potency entry is “inactive”.

As to `Cc1cc(C)c(/C=C2\C(=O)Nc3ccccc32)[nH]1`, the efficacy in experiment [1] is 78.6%. The call in experiment [2], in experiment [3] and in [5] was inactive. Besides, the AC50 in experiment [4] is 35.5 µM (active).

As for `CC(=O)N(CC(=O)N(C)C)c1ccccc1`, the efficacy in experiment [1] is 35.3%. Further, the molecule was classed as inactive in [2], in [3], in experiment [4] and in experiment [5].

Consider `CC1COC2(c3ccccc3Cl)c3cc(Cl)ccc3NC(=O)CN12` (centres undefined), for which, in experiment [1], the efficacy was 68%. In addition, the AC50 in [2], in experiment [3] and in experiment [4] was 28.2 µM (active) throughout. Also, in [6], the Potency entry was “inactive”. Besides, the call in experiment [7] was inactive.

For `O=C(CCCN1CCC(n2c(=O)[nH]c3ccccc32)CC1)c1ccc(F)cc1`, in experiment [1], the efficacy was 109%. Further, the AC50 in [2], in experiment [3] and in experiment [4] was 25.1 µM (active) throughout. Also, the Potency entry in experiment [6], in experiment [8] and in experiment [9] was “inactive” in each case. In experiment [7], the molecule was classed as inactive.
